An excerpt weighted towards active compounds, which were near 10% of everything screened.
BAZ2B block = BAZ2B (human) inhibition | 360,000 compounds, 4.4% hits | Q9UIF8 | Potency, µM (doses to about 114 µM), hits mostly inhibitors | AlphaScreen BAZ2B-H3K14Ac peptide displacement; further: nearly all actives have a fitted effect of over 60% in size
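Protein-peptide AlphaScreen: BAZ2B 50 nM, b-H3K14Ac 50 nM, 1x PBS pH 7.4 + 0.01% Tween-20. Preincubation 30 min RT; cpd 30 min RT (top 110 uM); beads 20 min RT, light-protected.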
G9a inh = inhibitors of human histone lysine methyltransferase G9a; 350,000 compounds, 8.8% hits; G9a H3K9 monomethylation, AlphaScreen, 2 h; Q96KQ7; Potency, µM (series often up to 102 µM), most hits filed as inhibitors; further: nearly all actives have a fitted effect of over 75% in size
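Methyltransferase reactions run at room temperature for 2 h (20 nM enzyme, 500 nM biotin-H3K9 peptide, 20 uM SAM) after a 15 min compound preincubation; product detected by AlphaScreen beads and anti-H3K9me1 antibody.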
HP1b chromo inh = HP1-beta chromodomain-methylated histone interaction inhibition | Potency, µM (highest dose often 114 µM), most hits filed as inhibitors | AID 540317 | 390,000 compounds, 0.56% hits | P83916 | AlphaScreen HP1-beta / biotin-H3K9me3 peptide binding; further: nearly all actives have a fitted effect of over 70% in size
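HP1-beta protein (50 nM final) preincubated 30 min at room temperature with biotinylated H3(1-18)K9me3 peptide (50 nM) in PBS pH 7.4, 0.01% Tween-20, then compound added for 30 min. AlphaScreen streptavidin donor/nickel chelate acceptor beads (10 ug/mL final), 30 min dark, luminescence read.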
JMJD2A Tudor = inhibitors of human JMJD2A Tudor domain; Potency, µM (doses to about 114 µM), hits mostly inhibitors; AlphaScreen JMJD2A-Tudor / H3K4me3 peptide binding; 390,000 compounds, 4.4% hits; AID 504339; O75164; further: nearly all actives have a fitted effect of over 50% in size
Target sequence (O75164 whole entry, looked up, the tested form may be a part): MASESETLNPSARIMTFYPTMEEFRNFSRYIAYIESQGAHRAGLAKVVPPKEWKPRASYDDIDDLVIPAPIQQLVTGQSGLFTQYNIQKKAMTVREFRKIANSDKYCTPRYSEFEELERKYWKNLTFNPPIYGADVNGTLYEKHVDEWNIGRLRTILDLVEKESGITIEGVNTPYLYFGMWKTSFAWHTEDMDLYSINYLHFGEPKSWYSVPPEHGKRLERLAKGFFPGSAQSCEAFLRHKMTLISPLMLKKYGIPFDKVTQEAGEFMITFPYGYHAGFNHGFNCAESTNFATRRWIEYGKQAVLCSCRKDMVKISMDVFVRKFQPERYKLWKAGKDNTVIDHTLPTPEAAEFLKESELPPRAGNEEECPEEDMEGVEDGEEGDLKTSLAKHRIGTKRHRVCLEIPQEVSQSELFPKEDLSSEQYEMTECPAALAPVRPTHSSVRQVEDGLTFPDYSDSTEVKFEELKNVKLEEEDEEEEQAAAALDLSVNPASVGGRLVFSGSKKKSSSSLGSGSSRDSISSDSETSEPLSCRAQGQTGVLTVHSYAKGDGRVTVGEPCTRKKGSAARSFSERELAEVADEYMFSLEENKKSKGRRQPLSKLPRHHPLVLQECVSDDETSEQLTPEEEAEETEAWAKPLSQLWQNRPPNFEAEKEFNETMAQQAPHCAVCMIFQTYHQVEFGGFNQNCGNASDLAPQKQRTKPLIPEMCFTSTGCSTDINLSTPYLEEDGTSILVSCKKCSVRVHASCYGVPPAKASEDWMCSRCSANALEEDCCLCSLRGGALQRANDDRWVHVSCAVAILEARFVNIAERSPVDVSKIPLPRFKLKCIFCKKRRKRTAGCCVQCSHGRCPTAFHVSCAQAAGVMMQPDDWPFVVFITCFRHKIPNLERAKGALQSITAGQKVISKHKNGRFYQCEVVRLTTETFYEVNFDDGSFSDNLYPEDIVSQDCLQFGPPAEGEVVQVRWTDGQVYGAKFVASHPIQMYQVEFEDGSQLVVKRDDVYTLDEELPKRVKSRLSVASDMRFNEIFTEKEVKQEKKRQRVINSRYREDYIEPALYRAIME
GLS inhibitor = glutaminase GLS (human) inhibition; AID 624170; GLS enzymatic activity, qHTS titration; 410,000 compounds, 0.21% hits; Potency, µM (series often up to 45.5 µM), usual class: inhibitors; O94925
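Read-out is an Amplex red fluorescence increase coupled through glutamate oxidase and HRP, measured before and after 30 min room-temperature incubation. hKGA is in 45 mM KH2PO4 (pH 8.2) with 0.02% Tween-20; glutamine added as 1mM solution.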
Numbers stand for hits; i = inactive; ? = inconclusive; nt = no result given; [ ] = another dose, or the depositor's remark. The call rests on the fitted dose curve; in most records, active means well fitted curve in the direction sought with a large enough effect; inconclusive means small, poorly fitted or top-dose-only effect, or another doubt; inactive means no such curve, though single readings can be large; an effect the other way counts as inactive or inconclusive.

SMILES	BAZ2B block	G9a inh	HP1b chromo inh	JMJD2A Tudor	GLS inhibitor
CC1=CN2C(=N)/C(=C/c3ccc(Sc4ccc(C)cc4)o3)C(=O)N=C2S1	22µM	25µM	28µM	i	i
CCCCCCn1c(=O)[nH]c2nc3cc(N)c(C)cc3nc2c1=O	i	3.5µM	i	i	i
O=C(OC1CCOC1=O)c1ccc2ncsc2c1 (centres undefined)	i	28µM	i	i	i
CCN1CCN(C(c2cc(OC)c(OC)c(OC)c2)c2nnnn2C(C)C)CC1 (centres undefined)	50µM	?	i	i	i
Cc1ccc(-n2c(-c3cn(C)nc3C)n[nH]c2=S)cc1	i	?	nt	nt	nt
COc1ccccc1NC1=CC(=O)CC(c2ccccc2)C1 (centres undefined)	i	?	i	i	i
COc1ccccc1CNC(=O)c1oc2ccc(S(=O)(=O)N3CCOCC3)cc2c1C	i	i	i	i	i
Cc1sc(-n2c(C)cc(/C=C3\SC(=S)NC3=O)c2C)c(C#N)c1C	i	?	?	40µM	i
O=C(Nc1nc(-c2ccc([N+](=O)[O-])cc2)cs1)C1=COCCO1	nt	nt	nt	nt	i
Cc1ccc(N2NC(C)(c3cccs3)NC2=S)cc1 (centres undefined)	?	8.9µM	i	?	i
CCCOc1ccc(N2C(=O)CC(N3CCC(C(=O)OCC)CC3)C2=O)cc1 (centres undefined)	i	50.1µM	i	i	i
CC(C)OC(=O)c1ccc(NC(=O)c2ccco2)cc1	i	i[12.7 µM]	i	i	i
CCC(C)C(=O)Nc1nc(-c2ccc3c(c2)NC(=O)CO3)cs1 (centres undefined)	i	?	?	i	i
O=C(CN1C(=O)/C(=C/c2ccccc2Cl)SC1=S)NC1C=CS(=O)(=O)C1 (centres undefined)	i	i	i	i	i
Nc1c(C(=O)NC2CCCC2)c2nc3ccccc3nc2n1/N=C/c1ccco1	i	i	i	i	i
Nc1nnnn1/N=C\c1ccc(Cl)c([N+](=O)[O-])c1	i	i[0.0925 µM]	i	i	i
CC1CC(C)CN(CC(C)(C)NS(=O)(=O)c2ccccc2)C1 (centres undefined)	50µM	8.9µM	?	22µM	i
COc1cc(C=C(c2nc3ccccc3s2)c2nc3ccccc3s2)cc(OC)c1O	22µM	6.3µM	?	56µM	i
CCOC(=O)CC1C(=O)NCCN1C(=S)Nc1ccccc1 (centres undefined)	i	i	i	i	i
C/C(=N\NC(=O)c1cc(-c2cccc([N+](=O)[O-])c2)n[nH]1)c1ccccc1O	8.9µM	i	i	14µM	i
N#Cc1cccc(NC(=O)Nc2cccs2)c1	i	79.4µM	i	i	i
CC1CCCN(S(=O)(=O)c2ccc(S(=O)(=O)N3CCCC3)cc2)C1 (centres undefined)	i	i	i	i	i
CCOC(=O)c1c(NC(=S)Nc2ccccc2)sc2c1CCN(CC)C2	i	35µM	i	i	i
Cc1ccc(SCCN)cc1C	i	i	i	i	i
NS(=O)(=O)c1ccc(N/N=C/c2cn(-c3ccccc3)nc2-c2cccs2)cc1	i	10µM	i	?	i
SMILES	BAZ2B block	G9a inh	HP1b chromo inh	JMJD2A Tudor	GLS inhibitor
O=C(NCCCN1CCOCC1)c1sc2cc(Cl)ccc2c1Cl	i	i	i	i	i
Clc1cccc(OCCn2cncn2)c1Cl	56µM	?	i	i[11.4 µM]	i
CC1=C(O)C(=O)C(C2=C(O)C(=O)C(C)=C(O)C2=O)=C(O)C1=O	nt	nt	?	0.708µM	?
CCOc1ccc(S(=O)(=O)/N=C(\N)c2ccccc2)cc1	i	35µM	i	i	i
CCc1cc2c(COC(=O)c3cccc(S(C)(=O)=O)c3)cc(=O)oc2cc1O	?	i	i	i	i
COc1cc(C(=S)N2CCOCC2)cc(OC)c1OC(=O)c1ccc(F)cc1	?	nt	?	i	i
CN=C1N[C@H](c2ccccc2)N(c2ccccc2)S1	nt	nt	?	25µM	nt
CC(C)c1cccc(C(C)C)c1NC(=O)CNCC(O)c1ccccc1 (centres undefined)	50.1µM	i	i	56.2µM	i
COc1cc(CN2CCN(c3cc(C)ccc3C)CC2)cc([N+](=O)[O-])c1O	nt	nt	i	?	i
c1nc(NCC2CCCO2)c2ccc(-c3ccc4c(c3)OCO4)cc2n1 (centres undefined)	nt	nt	nt	79.4µM	nt

Screening results from PubChem.
